Source: PubChem BioAssay (National Center for Advancing Translational Sciences (NCATS))
The list is not random: actives were taken first. Their share in the collection is about 3.8%.
HT1080 IDH1KD tx: toxicity to HT-1080 IDH1 knockdown cells (counter line). HT-1080 IDH1 knockdown viability, ATP luminescence, 48 h. Potency, µM (top dose mostly 46.1 µM), for inactives: at the highest dose activity, negative = toxicity, hits mostly cytotoxic. hit rate 2% among 360,000. AID 686971;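 note: 0% = DMSO wells and -100% = cell-free medium wells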
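HT-1080-IDH1KD cells (IDH1 knocked down), 750/well in RPMI with 5% FBS, treated with compound 48 h at 37 degrees C. Viability by CellTiter-Glo luminescence, normalised to DMSO and no-cell wells; concentration-response curves classed.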
ATXN2 expr inh: inhibitors of ATXN2 expression. HEK-293 ATXN2-luciferase reporter, luminescence, 24 h. Potency, µM (highest dose often 57 µM), inactives show at the highest dose activity change, negative = inhibition, actives largely listed as inhibitors. hit rate 0.72% among 360,000. AID 1745845; note: % is set by controls: 0 for no effect and ±100 for the full control effect; nearly all actives have a fitted effect of over 55% in size
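qHTS (up to 57 uM final) was run with 24 h compound exposure of reporter cells at 37 °C. Each well was multiplexed: SteadyGlo luminescence measured ATXN2-luciferase expression after a fluorogenic Gly-Phe-AFC viability readout (25 uM final).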
HT1080NT lethal: kills 2HG-producing HT-1080-NT fibrosarcoma cells | HT-1080-NT fibrosarcoma viability, CellTiter-Glo ATP luminescence, 48 h | Potency, µM (top dose mostly 46.1 µM), for inactives: at the top dose activity, negative = less viability, actives largely listed as cytotoxic | hit rate 1.6% among 360,000 | AID 686970;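 note: NT is the 2HG producing partner of a matched IDH1 knockdown line; 0% = DMSO-treated cells and -100% = media-only wells without cells; nearly all actives have a fitted effect of over 55% in size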
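Fibrosarcoma NT cells, 750 per well in 5% FBS RPMI, were exposed to compound for 48 hours. Viability: CellTiter-Glo luminescence.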
TGFb SMAD3 inh: inhibitors of TGF-b signaling; hit rate 1.2% among 410,000; AID 588855; Potency, µM (doses to about 46.1 µM), for inactives: top-dose activity, negative = inhibition, most hits filed as inhibitors; HepG2 CAGA-GFP TGF-b/SMAD3 reporter, GFP fluorescence, 18 h; TGF-beta stimulated, 500 pg/mL final; note: % is set by controls: 0 for no effect and ±100 for the full control effect; nearly all actives have a fitted effect of over 65% in size
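Inhibition was scored as loss of TGF-beta-induced (500 pg/mL final, 18 hours, 37 degrees C) GFP in HEPG2 cells carrying a CAGA-GFP reporter, in DMEM with 1% FBS. Well GFP was summed per cell; Activity was normalised to unstimulated and stimulated DMSO wells, then concentration-response fitting.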
HepG2 viability: counter-screen for TGF-b inhibitors: cytotoxicity in HepG2 cells. hit rate 0.76% among 410,000. HepG2 CAGA-GFP viability, ATP luminescence, 18 h. AID 588856. Potency, µM (titrated, usually from 46.1 µM), without a hit: at the highest dose activity change, negative = cytotoxicity, usual class: cytotoxic
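HepG2 CAGA-GFP cells (1000/well, DMEM with 1% FBS) received compound, then TGF-beta at 500 pg/mL final, and were incubated 18 hours at 37 degrees C. Viability was read by CellTiter-Glo luminescence. Media-only wells were set as complete cell-killing and DMSO as no toxicity.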
S2 tox: cell viability loss in ATXN counter-screen; S2 cells (HEK-293 line with an ATXN2-luciferase reporter) viability, CellTiter-Fluor protease fluorescence, 24 h; Potency, µM (highest dose often 56.7 µM), usual class: cytotoxic; hit rate 0.49% among 400,000; AID 651635; note: nearly all actives have a fitted effect of over 40% in size
An asterisk follows results filed as active; i = inactive; ? = inconclusive; . = not tested or not shown; [ ] = dose if it differs, or a comment. Calls come from the whole dose curve; as a rule, active = well fitted curve in the direction sought with a large enough effect; inconclusive = small, poorly fitted or top-dose-only effect, or another doubt; inactive = no such curve, though single readings can be large; an effect the other way counts as inactive or inconclusive. Potency is the fitted concentration of half-maximal effect.

SMILES	HT1080 IDH1KD tx	ATXN2 expr inh	HT1080NT lethal	TGFb SMAD3 inh	HepG2 viability	S2 tox
CCc1ccc(/C=N/NC(=O)c2cc(C3CC3)nc3ccccc23)s1	1.84µM*	-20.1%	?	-6.6%	-22.8%	?
CCOC(=O)Cc1ccc(NC(=O)c2ccccc2Br)cc1	3.3%	.	-1.1%	-7.2%	0.8%	i
CCN(c1ccccc1)S(=O)(=O)c1ccc(Cl)c(NC(=O)CN2CCN(C)CC2)c1	7.1%	-7.7%	1.1%[9.24 µM]	-7.0%	-25.6%	i
CC(C)c1c(C(=O)NCC(C)(C)N2CCOCC2)cnn1-c1nccc(-c2ccccc2F)n1	.	.	.	.	.	i
O=C(Nc1cccc2ccccc12)c1ccc([N+](=O)[O-])o1	13µM*	.	?	?	-127.6%	i
NS(=O)(=O)c1ccc(CNS(=O)(=O)c2cccc3nonc23)cc1	9.6%	10.7%	9.2%	0.0%	6.31µM*	i
Cc1ccc(-c2cc(C(=O)N/N=C/c3ccc([N+](=O)[O-])o3)c3ccccc3n2)o1	?	-26.2%	?	14.1µM*	11.2µM*	i
O=C1C2CC=CCC2C(=O)N1Nc1ccccc1 (stereo unspecified)	?	-26.4%	20.6µM*	0.8%	14.0%	i
O=C(Nc1nc2c(Cl)cccc2s1)c1ccc([N+](=O)[O-])o1	1.1%	?	-4.2%	-12.2%	-1.6%	?
COC(=O)c1cc2c([nH]c1=O)CC(c1ccccc1)CC2=O (stereo unspecified)	.	.	.	-12.8%	-17.7%	.
Cc1cnc(SCc2ccccn2)nc1C1CCCN(C(=O)c2cc3ccccc3oc2=O)C1 (stereo unspecified)	.	.	.	.	.	i
Cc1ccc(-n2ncc3c(NCCCN(C)C)ncnc32)cc1Cl	.	?	.	?	12.6µM*	.
CN(Cc1cccc(F)c1)C(=O)c1ccc(NS(=O)(=O)c2ccc3[nH]c(=O)[nH]c3c2)cc1	-2.4%	-15.1%	-3.7%	-15.9%	0.282µM*	i
O=C(Cc1ccc(S(=O)(=O)N2CCOCC2)s1)Nc1cc(C(F)(F)F)cc(C(F)(F)F)c1	?	?	?	17.8µM*	-82.9%	?
CCOC(=O)c1cccc(NC(=O)CC2C(=O)N(c3ccc(F)cc3)C(=O)N2Cc2cccc(OC)c2)c1 (stereo unspecified)	.	.	.	?	-38.1%	.
COc1cc(OC)c2c(-c3ccccc3)cc(=O)oc2c1C(CCN1CCCCC1)c1ccc(N(C)C)cc1 (stereo unspecified)	-29.2%	?	-20.9%	?	-69.5%	22.4µM*
COc1cccc(Nc2ccc([N+](=O)[O-])c3nonc23)c1	23.1µM*	-12.0%	14.6µM*	-23.0%	0.9%	?
COc1ccc(OC)c(NC(=O)c2nnn(CC(=O)Nc3ccc(C(C)C)cc3)c2N)c1	.	.	.	?	-59.0%	.
CCC/C(=C1/c2ccccc2C(=O)N1c1ccccc1)c1ccc2[nH]ccc2c1	?	-8.6%	?	11.2µM*	-27.9%	?
CCOC(=O)Cc1[nH]nc2c1C(c1cccc(OC)c1OC)C(C#N)=C(N)O2 (stereo unspecified)	3.9%	-2.2%	1.4%	-2.0%	2.7%	i
C=C1CC2(OC1=O)c1ccccc1CCc1ccccc12	5.8µM*	5.97µM*	?	8.91µM*	14.1µM*	.
O=C1C(C2=C(O)c3ccccc3C2=O)=Nc2ccccc21	?	?	-26.8%	267.8%	11.2µM*	?
CC(C)Oc1ccc(C(CCNCc2ccc(O)cc2)c2ccccc2)cc1 (stereo unspecified)	?	?	?	14.1µM*	-91.9%	.
Cc1ccc(N2CC(C(=O)Nc3nccs3)CC2=O)cc1Cl (stereo unspecified)	2.9%	6.31µM*	-26.3%	-1.1%	-42.6%	i
CCOCC(=O)Nc1c(C(=O)N2CCN(c3ncccn3)CC2)oc2ccccc12	-2.2%	-5.0%	0.2%	-5.5%	-28.2%	i
SMILES	HT1080 IDH1KD tx	ATXN2 expr inh	HT1080NT lethal	TGFb SMAD3 inh	HepG2 viability	S2 tox
CCC1C(c2ccccc2)N(C)C(c2ccccc2)CC1(O)c1ccccc1 (stereo unspecified)	16.4µM*	-5.7%	?	?	12.6µM*	?
CCN1C(C(=O)c2ccccc2)=C(OC(=O)COc2ccc(C)cc2)c2ccccc2S1(=O)=O	.	.	.	-26.1%	-4.2%	.
COc1cccc(-c2csc(-c3c(N)c(C(=O)c4ccc5c(c4)OCO5)n4ccccc34)n2)c1	.	1.4%	.	0.2%	-6.4%	i
COc1ccc(Cn2c(CNS(=O)(=O)c3ccc(Cl)s3)nc3cccnc32)cc1	.	.	.	?	-31.5%	.
CCCCCCCCN1C(=O)[C@H](CC(=O)N2CCN(C(=O)C3CC3)CC2)C[C@@]2(C(=O)OCC)CCCC=C12	?	?	?	.	.	14.1µM*
COc1cccc(-c2ccc3c(N)c(C(=O)Nc4ccccc4C)sc3n2)c1	.	?	.	?	-20.9%	.
CCS(=O)(=O)Nc1ccc(C2=NN(C(=O)c3ccco3)C(c3ccco3)C2)cc1 (stereo unspecified)	16.4µM*	-14.1%	?	?	-13.7%	?
Nc1nc(-c2ccc(NC(=O)c3ccco3)cc2)cs1	16.4µM*	15.8µM*	7.31µM*	14.1%	-25.5%	i
CC(C)C(N)c1csc(NC(=O)Nc2ccc(OC(F)(F)F)cc2)n1 (stereo unspecified)	20.6µM*	?	8.2µM*	20µM*	20µM*	20µM*
Cc1c(/C=N/Nc2nc3ccccc3[nH]2)c2ccccc2n1C	?	-25.1%	20.6µM*	?	-32.5%	?
COc1ccc(NC(=O)c2cccc(Oc3ccc([N+](=O)[O-])cc3Cl)c2)cc1	?	-29.9%	?	?	3.4%	i
Cc1ccc2nc(C(C)(C)C)c(Cc3cccc(F)c3)n2c1	23.1µM*	?	16.4µM*	?	-22.8%	?
COc1ccccc1C1Nc2c(sc3nc(C)cc(C)c23)C(=O)N1c1ccccc1 (stereo unspecified)	.	.	.	-1.9%	-40.0%	.
CC(=O)N1N=C(c2cccc(NS(=O)(=O)c3ccc(C)cc3)c2)CC1c1ccco1 (stereo unspecified)	?	13.4%	-4.4%	-14.8%	-5.0%	i
O=C(N/N=C/c1cc(Cl)ccc1O)c1ccncc1	4.11µM*	?	6.51µM*	?	12.6µM*	i
COc1ccc(N/C=C/C(=O)c2cc(OC)c(OC)c(OC)c2)cc1	1.3µM*	16.5%	1.16µM*	?	-5.6%	i
CCC[C@@H](C=O)NC(=O)[C@H](CC(C)C)NC(=O)[C@H](CC(C)C)NC(=O)OCc1ccccc1	.	1.53µM*	.	.	.	.
S=c1[nH]nc(-c2cc(-c3ccccc3)n[nH]2)n1/N=C/C(Br)=C/c1ccccc1	5.8µM*	?	7.31µM*	11.2µM*	-26.8%	29.9µM*
CN(C)CC/C=C1\c2ccc(F)cc2Sc2cc(F)c(Cl)cc21	?	.	?	?	17.8µM*	?
COC(=O)c1cccc(NC2CC(=O)N(c3ccc(OC)c(OC)c3)C2=O)c1 (stereo unspecified)	1.3%	2.6%	-1.7%	-9.0%	5.01µM*	i
